Measured values: PubChem BioAssay (EPA / NIEHS)
The source made the active and inactive calls. The calls were made as follows: active = hit-call score of the fitted dose curve at least 0.9, where 1 is the maximum; inactive = score below 0.9.

Legend:
Conditions in all cases: mRNA level, 48 h; actives raise or lower the signal
[1] = read-out: Insulin-like growth factor-binding protein 1 (IGFBP1), IGFBP1 (gene 3484); experiment: LTEA_HepaRG_IGFBP1: Life Technologies and Expression Analysis (LTEA) Assay for Insulin-like growth factor-binding protein 1 (IGFBP1) using HepaRG (AID 2283508)
In short: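 HepaRG, 48 h, 8 conc. (max 100 uM, half-log), duplicates, 0.5% DMSO. Readout: TaqMan qRT-PCR, ACTB/GAPDH/POLR2A normalisation. Fit: bidirectional vs DMSO.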

[2] = read-out: Interleukin 6 (IL6), IL6 (gene 3569); experiment: LTEA_HepaRG_IL6: Life Technologies and Expression Analysis (LTEA) Assay for Interleukin 6 (IL6) using HepaRG (AID 2283509)
In short: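 HepaRG cells exposed in duplicate for 48 h to eight half-log concentrations, top 100 uM, in 0.5% DMSO serum-free induction medium. mRNA measured by qRT-PCR, normalized to ACTB, GAPDH and POLR2A. Bidirectional fit versus DMSO.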

[3] = read-out: Interleukin 6 Receptor (IL6R), IL6R (gene 3570); experiment: LTEA_HepaRG_IL6R: Life Technologies and Expression Analysis (LTEA) Assay for Interleukin 6 Receptor (IL6R) using HepaRG (AID 2283510);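 as to AC50: TaqMan qRT-PCR signal normalized to ACTB GAPDH and POLR2A housekeeping genes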
In short: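 Differentiated HepaRG cells, plated 48 h, then exposed in duplicate for 48 h in serum-free induction medium to 8 half-log concentrations (top 100 uM, 0.5% DMSO). IL6R mRNA measured by TaqMan qRT-PCR, normalized to ACTB/GAPDH/POLR2A; bidirectional fit vs DMSO.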

[4] = read-out: Potassium channel subfamily K member 1 (KCNK1), KCNK1 (gene 3775); experiment: LTEA_HepaRG_KCNK1: Life Technologies and Expression Analysis (LTEA) Assay for Potassium channel subfamily K member 1 (KCNK1) using HepaRG (AID 2283511)
In short: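 Differentiated HepaRG cells, 48 h exposure in serum-free induction medium with 0.5% DMSO; 8 concentrations, half-log from 100 uM, duplicate. KCNK1 mRNA by qRT-PCR, normalized to ACTB, GAPDH, POLR2A; bidirectional fit vs DMSO.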

[5] = read-out: Keratin 19 (KRT19), KRT19 (gene 3880); experiment: LTEA_HepaRG_KRT19: Life Technologies and Expression Analysis (LTEA) Assay for Keratin 19 (KRT19) using HepaRG (AID 2283512)
In short: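 Readout is qRT-PCR of KRT19 mRNA, normalized to ACTB, GAPDH and POLR2A, from HepaRG cells treated 48 h with eight-point half-log dilutions topping at 100 uM. Activity in either direction is scored relative to 0.5% DMSO vehicle.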

[6] = read-out: JUN Transcription Factor, JUN (gene 3725); experiment: LTEA_HepaRG_JUN: Life Technologies and Expression Analysis (LTEA) Assay for JUN Transcription Factor using HepaRG (AID 2283513)
In short: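 HepaRG cells, 48 h post-plating, exposed 48 h in serum-free induction medium to 8-point half-log series (top 100 uM, 0.5% DMSO), duplicate; mRNA by qRT-PCR (TaqMan, Fluidigm), normalized to ACTB/GAPDH/POLR2A; bidirectional fit vs DMSO.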

[7] = read-out: Lipase C (LIPC), LIPC (gene 3990); experiment: LTEA_HepaRG_LIPC: Life Technologies and Expression Analysis (LTEA) Assay for Lipase C (LIPC) using HepaRG (AID 2283514)
In short: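 HepaRG cells, 48 h after plating, treated in duplicate for 48 h in serum-free induction medium over 8 half-log concentrations from 100 uM, 0.5% DMSO. LIPC mRNA by TaqMan qRT-PCR normalized to ACTB/GAPDH/POLR2A; bidirectional fit versus DMSO.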

[8] = read-out: Lipoprotein lipase (LPL), LPL (gene 4023); experiment: LTEA_HepaRG_LPL: Life Technologies and Expression Analysis (LTEA) Assay for Lipoprotein lipase (LPL) using HepaRG (AID 2283515)
In short: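 Differentiated HepaRG cells, plated 48 h, then exposed 48 h in serum-free induction medium to 8 concentrations (top 100 uM, half-log steps) in 0.5% DMSO, duplicate. LPL mRNA measured by qRT-PCR, normalized to ACTB, GAPDH and POLR2A.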

[9] = read-out: MicroRNA 122 (MIR122), gene 406906; experiment: LTEA_HepaRG_MIR122: Life Technologies and Expression Analysis (LTEA) Assay for MicroRNA 122 (MIR122) using HepaRG (AID 2283516); also: the transcript read is the microRNA miR-122
In short: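 Differentiated human HepaRG cells in serum-free induction medium exposed 48 h to 8 half-log concentrations from 100 uM in 0.5% DMSO, duplicate. MIR122 quantified by Fluidigm TaqMan qRT-PCR, normalised to ACTB, GAPDH, POLR2A; fold change fitted bidirectionally versus DMSO.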

[10] = read-out: matrix metalloproteinase-10 (MMP10), MMP10 (gene 4319); experiment: LTEA_HepaRG_MMP10: Life Technologies and Expression Analysis (LTEA) Assay for matrix metalloproteinase-10 (MMP10) using HepaRG (AID 2283517)
In short: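 Differentiated HepaRG cells in serum-free induction medium exposed 48 h in duplicate to 8-point half-log series up to 100 uM in 0.5% DMSO. mRNA quantified by qRT-PCR, normalised to ACTB, GAPDH, POLR2A; bidirectional fit versus DMSO.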

[11] = read-out: MYC, MYC (gene 4609); experiment: LTEA_HepaRG_MYC: Life Technologies and Expression Analysis (LTEA) Assay for MYC using HepaRG (AID 2283518)
In short: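 Expression changes were scored by TaqMan qRT-PCR with ACTB, GAPDH and POLR2A normalization. Cultures in serum-free induction medium received duplicate 8-point concentration series, highest 100 uM, for 48 h; DMSO (0.5%) served as baseline.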

[12] = read-out: matrix metalloproteinase-3 (MMP3), MMP3 (gene 4314); experiment: LTEA_HepaRG_MMP3: Life Technologies and Expression Analysis (LTEA) Assay for matrix metalloproteinase-3 (MMP3) using HepaRG (AID 2283519)
In short: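 HepaRG cells (~100,000/well) in serum-free induction medium were dosed in duplicate for 48 h with an 8-point half-log series from 100 uM, 0.5% DMSO. MMP3 mRNA was quantified by Fluidigm TaqMan qRT-PCR, normalized to three housekeeping genes.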

[13] = read-out: Paternally Expressed 10 (PEG10), PEG10 (gene 23089); experiment: LTEA_HepaRG_PEG10: Life Technologies and Expression Analysis (LTEA) Assay for Paternally Expressed 10 (PEG10) using HepaRG (AID 2283520)
In short: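 Differentiated HepaRG cells exposed 48 h in serum-free induction medium to eight half-log concentrations topping at 100 uM, 0.5% DMSO, in duplicate. PEG10 mRNA quantified by TaqMan qRT-PCR, normalized to ACTB, GAPDH and POLR2A; bidirectional fit versus DMSO.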

[14] = read-out: Nuclear factor NF-kappa-B p105 subunit (Homo sapiens) (UniProt P19838); experiment: LTEA_HepaRG_NFKB1: Life Technologies and Expression Analysis (LTEA) Assay for Nuclear Factor Kappa B Subunit 1 (NFKB1) using HepaRG (AID 2283521)
In short: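 HepaRG, 48 h exposure; 8-pt half-log series from 100 uM in 0.5% DMSO; duplicates. Readout: NFKB1 mRNA by qRT-PCR (Fluidigm arrays), housekeeping-normalized. Gain/loss fit vs DMSO baseline.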

[15] = read-out: Protein phosphatase 2A (PPP2R4), PTPA (gene 5524); experiment: LTEA_HepaRG_PPP2R4: Life Technologies and Expression Analysis (LTEA) Assay for Protein phosphatase 2A (PPP2R4) using HepaRG (AID 2283522)
In short: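 Differentiated human HepaRG cells in serum-free induction medium were exposed 48 h to 8 concentrations (top 100 µM, half-log steps, duplicate) in 0.5% DMSO. PPP2R4 mRNA was measured by TaqMan qRT-PCR, normalised to ACTB, GAPDH and POLR2A, and fitted bidirectionally versus DMSO.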

[16] = read-out: Phosphatase and tensin (PTEN), PTEN (gene 5728); experiment: LTEA_HepaRG_PTEN: Life Technologies and Expression Analysis (LTEA) Assay for Phosphatase and tensin (PTEN) using HepaRG (AID 2283523)
In short: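 HepaRG cells, 48 h after plating, exposed in duplicate for 48 h in serum-free induction medium to 8 half-log concentrations up to 100 uM (0.5% DMSO). PTEN mRNA by qRT-PCR, normalized to ACTB, GAPDH, POLR2A; bidirectional fit versus DMSO.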

[17] = read-out: solute carrier (SLC22A1), SLC22A1 (gene 6580); experiment: LTEA_HepaRG_SLC22A1: Life Technologies and Expression Analysis (LTEA) Assay for solute carrier (SLC22A1) using HepaRG (AID 2283524)
In short: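 Differentiated human HepaRG cells in serum-free induction medium, exposed 48 h in duplicate to 8-point half-log series from 100 µM top in 0.5% DMSO. SLC22A1 mRNA by TaqMan qRT-PCR normalized to ACTB, GAPDH, POLR2A; bidirectional fit versus DMSO.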

[18] = read-out: Pyruvate Dehydrogenase Kinase 4 (PDK4), PDK4 (gene 5166); experiment: LTEA_HepaRG_PDK4: Life Technologies and Expression Analysis (LTEA) Assay for Pyruvate Dehydrogenase Kinase 4 (PDK4) using HepaRG (AID 2283525)
In short: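 HepaRG cells plated 48 h, then switched to serum-free induction medium and exposed in duplicate for 48 h to 8 half-log concentrations from 100 uM in 0.5% DMSO. PDK4 mRNA measured by qRT-PCR, normalized to ACTB, GAPDH and POLR2A; bidirectional fit versus DMSO.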

[19] = read-out: NAD(P)H dehydrogenase [quinone] 1 (NQO1), NQO1 (gene 1728); experiment: LTEA_HepaRG_NQO1: Life Technologies and Expression Analysis (LTEA) Assay for NAD(P)H dehydrogenase [quinone] 1 (NQO1) using HepaRG (AID 2283526)
In short: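 Differentiated human HepaRG cells in serum-free induction medium, dosed in duplicate for 48 h at 8 half-log concentrations up to 100 uM in 0.5% DMSO. NQO1 mRNA by qRT-PCR normalized to ACTB, GAPDH, POLR2A; bidirectional fit versus DMSO baseline.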

[20] = read-out: Nuclear factor erythroid 2-related factor 2 (Homo sapiens) (UniProt Q16236); experiment: LTEA_HepaRG_NFE2L2: Life Technologies and Expression Analysis (LTEA) Assay for Nuclear factor erythroid 2-related factor 2 (NFE2L2) Transcription Factor using HepaRG (AID 2283527)
In short: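 Differentiated human HepaRG cells, serum-free induction medium, exposed 48 h in duplicate to eight half-log concentrations up to 100 uM in 0.5% DMSO. NFE2L2 mRNA by Fluidigm TaqMan qRT-PCR, normalised to ACTB, GAPDH, POLR2A; bidirectional change versus DMSO.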

Measured: AC50

Chain of Nuclear factor erythroid 2-related factor 2 (Homo sapiens) (Q16236 whole entry, looked up): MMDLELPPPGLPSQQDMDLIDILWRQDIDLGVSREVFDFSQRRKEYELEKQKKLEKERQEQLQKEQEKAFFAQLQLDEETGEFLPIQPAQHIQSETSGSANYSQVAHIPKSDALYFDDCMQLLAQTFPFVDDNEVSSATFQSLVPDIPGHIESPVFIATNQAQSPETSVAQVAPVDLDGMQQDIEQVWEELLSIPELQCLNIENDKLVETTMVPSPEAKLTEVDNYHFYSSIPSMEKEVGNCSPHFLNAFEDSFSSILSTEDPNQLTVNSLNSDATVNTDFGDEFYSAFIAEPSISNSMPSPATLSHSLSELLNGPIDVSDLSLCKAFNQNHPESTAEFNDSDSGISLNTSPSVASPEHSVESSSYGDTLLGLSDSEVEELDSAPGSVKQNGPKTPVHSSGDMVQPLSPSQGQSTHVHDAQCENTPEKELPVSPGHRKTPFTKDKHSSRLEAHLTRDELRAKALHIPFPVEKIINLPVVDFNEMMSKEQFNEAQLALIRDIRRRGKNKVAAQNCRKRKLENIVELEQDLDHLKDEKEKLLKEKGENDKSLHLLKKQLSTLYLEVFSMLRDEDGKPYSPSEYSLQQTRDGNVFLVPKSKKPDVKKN
Chain of Nuclear factor NF-kappa-B p105 subunit (Homo sapiens) (P19838 whole entry, looked up): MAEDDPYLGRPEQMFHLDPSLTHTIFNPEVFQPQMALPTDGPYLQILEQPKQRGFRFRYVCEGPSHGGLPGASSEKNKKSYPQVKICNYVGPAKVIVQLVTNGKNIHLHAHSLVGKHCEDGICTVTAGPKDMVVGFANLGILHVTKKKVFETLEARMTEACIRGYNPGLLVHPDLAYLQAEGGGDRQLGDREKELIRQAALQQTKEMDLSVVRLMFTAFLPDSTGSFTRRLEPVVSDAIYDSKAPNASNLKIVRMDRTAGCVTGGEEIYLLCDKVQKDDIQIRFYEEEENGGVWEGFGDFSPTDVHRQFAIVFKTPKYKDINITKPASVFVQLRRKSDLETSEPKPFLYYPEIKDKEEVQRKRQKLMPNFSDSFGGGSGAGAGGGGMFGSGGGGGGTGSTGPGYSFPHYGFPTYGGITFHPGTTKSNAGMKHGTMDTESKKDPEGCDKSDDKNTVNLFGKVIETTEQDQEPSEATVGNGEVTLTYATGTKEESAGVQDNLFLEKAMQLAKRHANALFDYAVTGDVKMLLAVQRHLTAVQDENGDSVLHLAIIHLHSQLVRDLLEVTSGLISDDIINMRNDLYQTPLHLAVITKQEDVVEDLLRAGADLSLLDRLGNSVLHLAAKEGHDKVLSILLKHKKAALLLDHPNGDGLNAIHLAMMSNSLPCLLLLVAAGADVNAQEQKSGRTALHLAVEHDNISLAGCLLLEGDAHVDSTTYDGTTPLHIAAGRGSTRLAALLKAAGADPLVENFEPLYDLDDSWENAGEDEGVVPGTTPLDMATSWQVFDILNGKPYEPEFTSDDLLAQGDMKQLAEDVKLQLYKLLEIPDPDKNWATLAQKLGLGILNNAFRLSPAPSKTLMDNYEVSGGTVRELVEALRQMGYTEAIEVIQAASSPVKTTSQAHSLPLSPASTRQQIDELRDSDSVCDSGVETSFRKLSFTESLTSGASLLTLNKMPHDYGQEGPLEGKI

CC1(C)CC(N=C=O)CC(C)(CN=C=O)C1 (stereo unspecified)
not listed: [19] | [20]
inactive: all other assays above

CCCCCCCCCCCCCCCC
not listed: [14] | [20]
inactive: all other assays above

CCOC(=O)CCC(=O)OCC
active: [8] 85000 nM | [16] 81200 nM
not listed: [14] | [19] | [20]
inactive: all other assays above

Clc1cc(Cl)c(Cl)cc1Cl
not listed: [20]
inactive: all other assays above

NCCO
not listed: [14] | [19] | [20]
inactive: all other assays above

Cc1cccc(Nc2cc(Cl)nc(SCC(=O)O)n2)c1C
not listed: [18]
inactive: all other assays above

CC1(C)NC(=O)NC1=O
not listed: [9] | [19] | [20]
inactive: all other assays above

CC(=O)C(C)=CC1C(C)=CCCC1(C)C (stereo unspecified)
not listed: [14] | [20]
inactive: all other assays above

COc1ccc(C)cc1N
not listed: [19] | [20]
inactive: all other assays above

CCCc1cc(=O)[nH]c(=S)[nH]1
not listed: [14]
inactive: all other assays above

COc1cc(C=O)ccc1O
not listed: [19]
inactive: all other assays above

Cc1c(C(=O)O)c(O)cc2c1C(=O)c1c(O)c([C@@H]3O[C@H](CO)[C@@H](O)[C@H](O)[C@H]3O)c(O)c(O)c1C2=O
not listed: [14] | [20]
inactive: all other assays above

CC(CO)OC(C)CO (stereo unspecified) (tested in a mixture with another compound)
not listed: [20]
inactive: all other assays above

O=C(OCCCCCOC(=O)c1ccccc1)c1ccccc1
inactive: [5] | [10] | [13] | [17]
active: [1] 1990 nM | [2] 1020 nM | [3] 1910 nM | [4] 2570 nM | [6] 1290 nM | [7] 2100 nM | [8] 973 nM | [9] 449 nM | [11] 2260 nM | [12] 2230 nM | [14] 2080 nM | [15] 2430 nM | [16] 1850 nM | [18] 309 nM | [19] 1800 nM | [20] 145 nM
